Bioassay records as filed in PubChem BioAssay.
The list is not random: actives were taken first. Their share in the collection is about 2.1%.
PGE2 EP2 inh = inhibitors of human EP2 prostaglandin E2 receptor | P43116 | C6 glioma cells expressing human EP2, cAMP TR-FRET; cells stimulated with saturating PGE2 | inhibition, % at 25 µM | actives 0.52% (n = 260,000);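 active = percent inhibition above 40 after rounding to a whole number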;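 also: rat C6 glioma host cells with rolipram phosphodiesterase inhibitor present; the protocol text gives 20 µM as final concentration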
Target sequence (P43116 whole entry, looked up): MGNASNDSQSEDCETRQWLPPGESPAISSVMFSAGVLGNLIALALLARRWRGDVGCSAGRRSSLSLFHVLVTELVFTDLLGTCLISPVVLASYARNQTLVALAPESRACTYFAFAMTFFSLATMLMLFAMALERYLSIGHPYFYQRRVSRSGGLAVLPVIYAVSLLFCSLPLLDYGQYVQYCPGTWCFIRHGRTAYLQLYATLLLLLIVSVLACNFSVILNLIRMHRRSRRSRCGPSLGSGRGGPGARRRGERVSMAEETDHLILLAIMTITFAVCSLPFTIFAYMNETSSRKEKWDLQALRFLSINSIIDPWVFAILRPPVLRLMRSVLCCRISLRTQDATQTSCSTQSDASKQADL
Efa HMGR inh = E. faecalis class II HMG-CoA reductase inhibition; purified E. faecalis HMGR, NADPH absorbance 340 nm kinetic; actives 0.41% (n = 190,000); inhibition, % at 10 µM; AID 1066;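 active = inhibition above a set limit, the median over all tested compounds plus 3 SD, cut at about 9.5% in these data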;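 also: enzyme runs in reverse so mevalonate oxidation gives rising NADPH absorbance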
GSH fluor = compound fluoresces at 488/530 nm on GSH beads; GSH beads flow cytometry, compound fluorescence 488/530 nm; stronger effect = higher value; fluorescence (KMESF) at 10 µM; actives 0.25% (n = 190,000); AID 1776; in the data active = fluorescence above about 89;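 also: glutathione beads carrying GST-tagged Bcl family fusion proteins plus one bare bead set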
Avidin bead fluor = compound fluoresces at 488/530 nm on avidin beads; compound fluorescence 488/530 nm, flow cytometry; stronger effect = higher value; fluorescence (KMESF) at 10 µM; actives 0.38% (n = 220,000); in the data active = fluorescence above about 47
EP2 modulator = modulates human prostaglandin E2 receptor EP2 signaling; actives 0.83% (n = 260,000); P43116; induction, % at 25 µM; AID 940; EP2-expressing cells, cAMP HTRF FRET, PGE2 co-stimulation;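 active = compounds whose cAMP rise, as percent of the full-agonist control response, exceeds 60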;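 also: rat C6 glioma line stably carrying human EP2 under a CMV promoter; the protocol text gives 20 µM as final concentration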
Each line names hits and unclear results; the compound was inactive in the other large screens; ! = not confirmed by another sample.

Cc1ccc(N2N=C(c3ccc(F)cc3)CC2c2ccco2)cc1 (stereo unspecified)	none
Cc1noc(-c2ccccc2OC(=O)c2ccccc2)n1	EP2 modulator 64
Cc1cc(C)c(O)c(Cc2cccc(Cc3cc(C)cc(C)c3O)c2O)c1	none (no result: Efa HMGR inh, GSH fluor, Avidin bead fluor)
O=c1c2ccccc2c2ccccc2c(=O)n1-c1cc2c3ccccc3ccc2c2ccccc12	PGE2 EP2 inh 49 (no result: Efa HMGR inh, GSH fluor, Avidin bead fluor)
COc1ccccc1CC(=O)N1C2CCC1CC(O)(c1ccco1)C2 (stereo unspecified)	none (no result: PGE2 EP2 inh, Efa HMGR inh, GSH fluor, Avidin bead fluor)
Cc1ccc(CNC(=O)c2cc3nc(-c4ccco4)cc(C(F)(F)F)n3n2)cc1	none (no result: Efa HMGR inh, GSH fluor, Avidin bead fluor)
CCOC(=O)C1CCCN(C(=O)COC(=O)C2=COCCO2)C1 (stereo unspecified)	Avidin bead fluor 71
CCNc1nc(NCC)nc(OCCOC(=O)c2ccccc2)n1	none
CCn1c(SC(C)C(=O)O)nnc1C1CCCCC1 (stereo unspecified)	none (no result: Efa HMGR inh, GSH fluor, Avidin bead fluor)
CNC(=O)c1cc2c(=O)n3cc(C)ccc3nc2n(CCOC)c1=N	none (no result: Efa HMGR inh, GSH fluor, Avidin bead fluor)
CCOC(=O)N1CCC2(CC1)C(C#N)=C(N)Oc1n[nH]c(C)c12	Efa HMGR inh 10.0
O=C(COC(=O)[C@@H]1CCCN1S(=O)(=O)c1ccc(Cl)cc1)NC12CC3CC(CC(C3)C1)C2	PGE2 EP2 inh 67.9
COc1ccc(N(CC(=O)Nc2cc(C)on2)S(=O)(=O)c2ccc(Cl)cc2)cc1	GSH fluor 250
CCOC(=O)c1ccc(NC(=O)C2(C)Cc3ccccc3C(=O)O2)cc1 (stereo unspecified)	none (no result: Efa HMGR inh, GSH fluor, Avidin bead fluor)
COc1ccc(OC)c(C(=O)c2coc3ccc(O)cc23)c1	GSH fluor 88
CCOC(=O)CCN(Cc1cccs1)S(=O)(=O)c1ccc(Cl)cc1	EP2 modulator 61
Cc1cccc(NC(=O)CSc2nc3sc4c(c3c(=O)[nH]2)CCCC4)c1C	PGE2 EP2 inh 45 (no result: Efa HMGR inh, GSH fluor, Avidin bead fluor)
Cc1ccccc1CN1C2=NCCN2C(=O)C2=C1CCN(Cc1ccccc1)C2	PGE2 EP2 inh 48.5 (no result: Efa HMGR inh, GSH fluor, Avidin bead fluor)
CC(=O)c1cccc(NC(=O)CSc2nnc(-c3ccoc3C)n2Cc2ccco2)c1	none (no result: Efa HMGR inh, GSH fluor, Avidin bead fluor)
CCSc1nc2c(c(=O)n(C)c(=O)n2C)n1Cc1ccc(Cl)cc1	none (no result: Efa HMGR inh, GSH fluor, Avidin bead fluor, EP2 modulator)
Cc1cc2sc(NC(=O)C(C)C)nc2cc1Cl	none (no result: Efa HMGR inh, GSH fluor, Avidin bead fluor)
CCOc1ccc(C2=NNC(c3cccnc3)=Nc3ccc(OC)cc32)cc1OCC	none (no result: Efa HMGR inh, GSH fluor, Avidin bead fluor)
Cc1cc(C)cc(Oc2nc(C(F)(F)F)nc3ccccc23)c1	EP2 modulator 61
C=CCn1cc(C(c2c(C)[nH][nH]c2=O)c2c(C)[nH][nH]c2=O)c2ccccc21	none (no result: Efa HMGR inh, GSH fluor, Avidin bead fluor)
COc1ccc2c(c1OC)C(=O)O[C@@H]2[C@H]1c2c(cc3c(c2OC)OCO3)CCN1C	EP2 modulator 61!
CCN(CC)CCCNC(=O)c1cc2nc(-c3ccco3)cc(C(F)(F)F)n2n1	none (no result: Efa HMGR inh, GSH fluor, Avidin bead fluor)
CN1CCN(C(CNS(=O)(=O)c2ccc(Cl)cc2)c2cccnc2)CC1 (stereo unspecified)	Avidin bead fluor 130
CC(NC(=O)CCCSc1nc(-c2ccco2)cc(C(F)(F)F)n1)c1ccccc1 (stereo unspecified)	PGE2 EP2 inh 42 (no result: Efa HMGR inh, GSH fluor, Avidin bead fluor)
NC(N)=N/N=C/c1ccc(OCc2ccccc2Cl)cc1	PGE2 EP2 inh 96
Cc1ccc(C)c(S(=O)(=O)Nc2ccc(O)c(Sc3ncn[nH]3)c2)c1	none (no result: Efa HMGR inh, GSH fluor)
O=C(NNC(=O)c1ccc(NC(=O)c2ccccc2)cc1)c1ccccc1	none
O=C1c2cccnc2C(=O)N1Cc1ccccc1	none
COC(=O)CCCCCN1C(=O)/C(=C\c2ccncc2)SC1=S	PGE2 EP2 inh 51 (no result: Efa HMGR inh, GSH fluor)
CCN1CCc2c(sc(NC(=S)NC(=O)/C=C/c3ccccc3)c2C(N)=O)C1	PGE2 EP2 inh 84 (no result: Efa HMGR inh, GSH fluor, Avidin bead fluor)
COC(C(=O)NC(c1ccc(F)c(F)c1)c1nccn1C)c1ccccc1 (stereo unspecified)	none (no result: PGE2 EP2 inh, Efa HMGR inh, GSH fluor, Avidin bead fluor)
COc1cc2ncc(C(=O)c3ccccc3)c(N3CCN(Cc4ccccc4)CC3)c2cc1OC	EP2 modulator 86 (no result: Efa HMGR inh, GSH fluor)
Nc1cccc(Oc2ccc([N+](=O)[O-])cc2)c1	Efa HMGR inh 10
COCCn1nnnc1C(c1ccccc1F)N1CCN(C)CC1 (stereo unspecified)	none (no result: Efa HMGR inh, GSH fluor, Avidin bead fluor)
NC(=O)c1ccccc1NC(=O)CSc1nc(N)cc(N)n1	none (no result: Efa HMGR inh, GSH fluor, Avidin bead fluor)
Cc1ccc(/C=C2\CCC3=C2OC(N)=C(C#N)C3c2ccc(C)cc2)cc1 (stereo unspecified)	Avidin bead fluor 66
